Screen size: about 5,500 compounds; about 2,000 (36%) were called active. Not shown: some 18% with an inconclusive outcome. Rule as the data show it: active = normalized growth mostly below about 0.91 (no sharp cut-off); inconclusive = no clear call, values can overlap the other calls; inactive = mostly above about 0.92. The list shows a part of the results.
Assay: chemical genetic growth profiling, strain panel (AID 1159580);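 also: tested at 20 µM; growth read once vehicle control cultures reached saturation at 30 °C; 1 = growth at the plate median or of vehicle wells; lower values mean less growth of the strain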
Settings: S. cerevisiae deletion strains, growth OD
[1] = locus YAR019C, strain CDC15, stronger effect = lower value
[2] = locus YBL105C, strain PKC1, stronger effect = lower value
[3] = locus YBR135W, strain CKS1, stronger effect = lower value
[4] = locus YBR136W, strain MEC1, stronger effect = lower value
[5] = locus YBR160W, strain CDC28, stronger effect = lower value
[6] = locus YDL017W, strain CDC7, stronger effect = lower value
[7] = locus YDL028C, strain MPS1, stronger effect = lower value
[8] = locus YDL101C, strain DUN1, stronger effect = lower value
[9] = locus YDL108W, strain KIN28, stronger effect = lower value
[10] = locus YDL132W, strain cdc53, stronger effect = lower value
[11] = locus YDL214C, strain PRR2, stronger effect = lower value
[12] = locus YDR052C, strain DBF4, stronger effect = lower value
[13] = locus YDR054C, strain cdc34, stronger effect = lower value
[14] = locus YDR226W, strain ADK1, stronger effect = lower value
[15] = locus YDR477W, strain SNF1, stronger effect = lower value
[16] = locus YER123W, strain YCK3, stronger effect = lower value
[17] = locus YER133W, strain GLC7, stronger effect = lower value
[18] = locus YFL009W, strain cdc4, stronger effect = lower value
[19] = locus YFL029C, strain CAK1, stronger effect = lower value
[20] = locus YFR003C, strain YPI1, stronger effect = lower value
[21] = locus YFR019W, strain FAB1, stronger effect = lower value
[22] = locus YFR028C, strain CDC14, stronger effect = lower value
[23] = locus YGR040W, strain KSS1, stronger effect = lower value
[24] = locus YGR052W, strain FMP48, stronger effect = lower value
[25] = locus YGR092W, strain DBF2, stronger effect = lower value
[26] = locus YHR030C, strain SLT2, stronger effect = lower value
[27] = locus YHR079C, strain IRE1, stronger effect = lower value
[28] = locus YHR082C, strain KSP1, stronger effect = lower value
[29] = locus YHR205W, strain SCH9, stronger effect = lower value
[30] = locus YIL147C, strain SLN1, stronger effect = lower value
[31] = locus YJL095W, strain BCK1, stronger effect = lower value
[32] = locus YJL128C, strain PBS2, stronger effect = lower value
[33] = locus YJL157C, strain FAR1, stronger effect = lower value
[34] = locus YJR016C, strain ILV3, stronger effect = lower value
[35] = locus YJR066W, strain TOR1 (second series), stronger effect = lower value
[36] = locus YJR066W, strain TOR1, stronger effect = lower value
[37] = locus YKL048C, strain ELM1, stronger effect = lower value
[38] = locus YKL067W, strain YNK1, stronger effect = lower value
[39] = locus YKL101W, strain HSL1, stronger effect = lower value
[40] = locus YKL193C, strain SDS22, stronger effect = lower value
[41] = locus YKL203C, strain TOR2, stronger effect = lower value
[42] = locus YLR113W, strain HOG1, stronger effect = lower value
[43] = locus YLR133W, strain CKI1, stronger effect = lower value
[44] = locus YLR403W, strain SFP1, stronger effect = lower value
[45] = locus YML070W, strain DAK1, stronger effect = lower value
[46] = locus YMR001C, strain CDC5, stronger effect = lower value
[47] = locus YMR205C, strain PFK2 (second series), stronger effect = lower value
[48] = locus YMR277W, strain FCP1, stronger effect = lower value
[49] = locus YNL006W, strain LST8, stronger effect = lower value
[50] = locus YNL020C, strain ARK1, stronger effect = lower value
[51] = locus YNL161W, strain CBK1, stronger effect = lower value
[52] = locus YNL183C, strain NPR1, stronger effect = lower value
[53] = locus YNL207W, strain RIO2, stronger effect = lower value
[54] = locus YNL222W, strain SSU72, stronger effect = lower value
[55] = locus YNL307C, strain MCK1 (second series), stronger effect = lower value
[56] = locus YOL078W, strain AVO1, stronger effect = lower value
[57] = locus YOL136C, strain PFK27, stronger effect = lower value
[58] = locus YOR061W, strain CKA2, stronger effect = lower value
[59] = locus YOR119C, strain RIO1, stronger effect = lower value
[60] = locus YOR231W, strain MKK1, stronger effect = lower value
[61] = locus YOR329C, strain SCD5, stronger effect = lower value
[62] = locus YPL031C, strain PHO85, stronger effect = lower value
[63] = locus YPL153C, strain RAD53, stronger effect = lower value
[64] = locus YPL204W, strain HRR25, stronger effect = lower value
[65] = locus YPL209C, strain IPL1, stronger effect = lower value
[66] = locus YPL256C, strain CLN2, stronger effect = lower value
[67] = locus YPR025C, strain CCL1, stronger effect = lower value
[68] = locus YPR106W, strain ISR1, stronger effect = lower value
[69] = locus YPR111W, strain DBF20, stronger effect = lower value
[70] = strain NNK1, stronger effect = lower value
[71] = strain TSCII, stronger effect = lower value

Measured: normalized growth

Cc1cc(Cl)ccc1NNC(=O)c1snnc1C
inactive: [1] 0.971 | [2] 0.949 | [3] 0.967 | [4] 0.949 | [5] 0.959 | [6] 0.951 | [7] 0.969 | [8] 0.968 | [9] 0.955 | [10] 0.978 | [11] 0.907 | [12] 0.957 | [13] 0.974 | [14] 0.977 | [15] 0.907 | [16] 0.816 | [17] 0.909 | [18] 0.979 | [19] 0.957 | [20] 0.957 | [21] 0.885 | [22] 0.958 | [23] 0.881 | [24] 0.965 | [25] 0.824 | [27] 0.919 | [28] 0.979 | [29] 0.919 | [30] 0.966 | [31] 0.888 | [32] 0.943 | [33] 0.881 | [34] 0.977 | [35] 0.841 | [36] 0.972 | [37] 0.935 | [38] 0.919 | [39] 0.914 | [40] 0.96 | [41] 0.962 | [43] 0.891 | [44] 0.887 | [45] 0.865 | [46] 0.951 | [47] 0.922 | [48] 0.958 | [49] 0.974 | [50] 0.894 | [51] 0.956 | [52] 0.942 | [53] 0.96 | [54] 0.956 | [55] 0.794 | [56] 0.954 | [57] 0.885 | [58] 0.866 | [59] 0.96 | [60] 0.878 | [61] 0.963 | [62] 0.911 | [63] 0.881 | [64] 0.874 | [65] 0.943 | [66] 0.881 | [67] 0.955 | [68] 0.976 | [69] 0.979 | [70] 0.955 | [71] 0.962
active: [26] 0.815 | [42] 0.84

Cc1nnsc1C(=O)NNc1c(Cl)cccc1Cl
inactive: [1] 0.975 | [2] 0.974 | [3] 0.976 | [4] 0.977 | [5] 0.973 | [6] 0.979 | [7] 0.978 | [8] 0.993 | [9] 0.981 | [10] 0.982 | [11] 0.951 | [12] 0.985 | [13] 0.982 | [14] 0.986 | [15] 0.959 | [16] 0.933 | [17] 0.97 | [18] 0.98 | [19] 0.972 | [20] 0.98 | [21] 0.958 | [22] 0.981 | [23] 0.926 | [24] 1.02 | [25] 0.952 | [26] 1.02 | [27] 0.982 | [28] 1.02 | [29] 0.942 | [30] 0.981 | [31] 0.992 | [32] 0.926 | [33] 0.939 | [34] 0.984 | [35] 0.926 | [36] 1.05 | [37] 0.958 | [38] 0.948 | [39] 0.905 | [40] 0.98 | [41] 1.02 | [43] 0.939 | [44] 0.935 | [45] 0.927 | [46] 0.978 | [47] 0.941 | [48] 0.98 | [49] 0.993 | [50] 0.946 | [51] 0.979 | [52] 0.983 | [53] 0.988 | [54] 0.973 | [55] 0.948 | [56] 0.978 | [57] 0.927 | [58] 0.927 | [59] 1.01 | [60] 0.925 | [61] 0.977 | [62] 0.971 | [63] 0.949 | [64] 0.952 | [65] 0.973 | [66] 0.921 | [67] 0.975 | [68] 0.965 | [69] 0.976 | [70] 0.978 | [71] 0.977
active: [42] 0.844

O=C(NNc1ccccc1F)c1ccno1
inactive: [1] 0.981 | [2] 0.97 | [3] 0.976 | [4] 0.98 | [5] 0.977 | [6] 0.987 | [7] 0.981 | [8] 0.979 | [9] 0.983 | [10] 0.973 | [11] 0.942 | [12] 0.979 | [13] 0.975 | [14] 0.983 | [15] 0.948 | [16] 0.869 | [17] 0.957 | [18] 0.986 | [19] 0.979 | [20] 0.982 | [21] 0.92 | [22] 0.982 | [23] 0.915 | [24] 1.01 | [25] 0.904 | [26] 0.959 | [27] 0.952 | [28] 0.998 | [29] 0.934 | [30] 0.983 | [31] 0.937 | [32] 0.972 | [33] 0.929 | [34] 0.979 | [35] 0.886 | [36] 1.01 | [37] 0.937 | [38] 0.943 | [39] 0.905 | [40] 0.978 | [41] 1.01 | [42] 0.863 | [43] 0.93 | [44] 0.934 | [45] 0.906 | [46] 0.979 | [47] 0.95 | [48] 0.986 | [49] 0.993 | [50] 0.929 | [51] 0.979 | [52] 0.937 | [53] 0.984 | [54] 0.976 | [55] 0.924 | [56] 0.98 | [57] 0.909 | [58] 0.884 | [59] 0.996 | [60] 0.888 | [61] 0.985 | [62] 0.964 | [63] 0.909 | [64] 0.937 | [65] 0.976 | [66] 0.914 | [67] 0.978 | [68] 0.968 | [69] 0.961 | [70] 0.983 | [71] 0.977

Cc1nnsc1C(=O)Nc1cc(C(F)(F)F)cc(C(F)(F)F)c1
inactive: [1] 0.956 | [2] 0.957 | [3] 0.953 | [4] 0.958 | [5] 0.962 | [6] 0.958 | [7] 0.959 | [8] 0.964 | [9] 0.958 | [10] 0.95 | [11] 0.987 | [12] 0.966 | [13] 0.951 | [14] 0.955 | [15] 0.995 | [16] 1 | [17] 1.01 | [18] 0.948 | [19] 0.958 | [20] 0.955 | [21] 0.987 | [22] 0.964 | [23] 1 | [24] 1.02 | [25] 0.974 | [26] 1 | [27] 0.908 | [28] 1.07 | [29] 0.846 | [30] 0.957 | [31] 0.946 | [32] 0.957 | [33] 1.01 | [34] 0.956 | [35] 0.976 | [36] 1.1 | [37] 0.993 | [38] 0.977 | [39] 0.961 | [40] 0.947 | [41] 1.06 | [42] 0.961 | [43] 0.991 | [44] 0.941 | [45] 0.997 | [46] 0.962 | [47] 0.984 | [48] 0.951 | [49] 0.964 | [50] 0.985 | [51] 0.957 | [52] 1.05 | [53] 0.954 | [54] 0.961 | [55] 0.992 | [56] 0.951 | [57] 0.985 | [58] 0.996 | [59] 1.05 | [60] 1.03 | [61] 0.966 | [62] 1 | [63] 0.989 | [64] 0.99 | [65] 0.961 | [66] 0.864 | [67] 0.967 | [68] 0.948 | [69] 0.943 | [70] 0.925 | [71] 0.954
